Measured values: the supplement of paper PMC12808144
Values without a mark were called inactive.

Each molecule was assayed on NHEM-hTERT (assay: cell viability relative to DMSO control (fraction of DMSO control); higher = less cytotoxic, active = 0.5 or less). Details: 1 µM; 120 h.
Method in brief: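 For 120 h, duplicate wells of 384-well plates held 1 µM of each of 315 approved anti-cancer drugs (TargetMol), spotted acoustically before cells were added in 40 µl per well. Immortalized NHEM-hTERT melanocytes were seeded at 2500/well, and patient-derived Mel-DCC-11 plus its resistant subline Mel-DCC-11-R at 1500/well. The subline was run both without and with 8 µM of its selecting drug, and ATPlite 1step luminescence was read. Viability was normalised to vehicle-treated wells and averaged over the two replicates.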

Q: Which cell viability does the source give for `COc1cccc2c1C(=O)c1c(O)c3c(c(O)c1C2=O)C[C@@](O)(C(=O)CO)C[C@@H]3O[C@H]1C[C@H](N)[C@H](O[C@H]2CCCCO2)[C@H](C)O1` [Pirarubicin] here?
A: 0.839

Q: How did the cell viability turn out when `CC(=O)c1c(C)c2cnc(Nc3ccc(N4CCNCC4)cn3)nc2n(C2CCCC2)c1=O.Cl` [Palbociclib hydrochloride] was run?
A: 1.05

Q: Which cell viability does the source give for `CCC1(O)C(=O)OCc2c1cc1n(c2=O)Cc2cc3cc(O)ccc3nc2-1` (configuration not stated) [Hydroxy Camptothecine] here?
A: 0.899

Q: For `CN(C)N=Nc1[nH]cnc1C(N)=O` [Dacarbazine], which cell viability is on record?
A: 0.982

Q: How did the cell viability turn out when `O=C(CCCCCCNC(=O)c1cnc(N(c2ccccc2)c2ccccc2)nc1)NO` [Rocilinostat] was run?
A: 0.847

Q: For `CNC(=O)c1c(C)oc2cc(Oc3ncnc4cc(OC)c(OC)cc34)ccc12` [Fruquintinib], which cell viability is on record?
A: 0.982

Q: For `NC(=O)N1CCC(CC(=O)N2CCC([C@H]3c4ncc(Br)cc4CCc4cc(Cl)cc(Br)c43)CC2)CC1` [Lonafarnib], which cell viability is on record?
A: 0.9

Q: Which cell viability does the source give for `CCOc1cc2ncc(C#N)c(Nc3ccc(OCc4ccccn4)c(Cl)c3)c2cc1NC(=O)/C=C/CN(C)C` [Neratinib] here?
A: 0.732

Q: `Cc1cc(Nc2cc(N3CCN(C)CC3)nc(Sc3ccc(NC(=O)C4CC4)cc3)n2)n[nH]1` [Tozasertib] was tested. Which cell viability did it give?
A: 0.841

Q: For `COc1cc(N2CCC(N3CCN(C)CC3)CC2)ccc1Nc1ncc(Cl)c(Nc2ccccc2P(C)(C)=O)n1` [Brigatinib], which cell viability is on record?
A: 0.91

Q: For `Nc1ncn([C@@H]2O[C@H](CO)[C@@H](O)[C@H]2O)c(=O)n1` [Mylosar], which cell viability is on record?
A: 0.874

Q: Which cell viability does the source give for `Nc1nc2[nH]nnc2c(=O)[nH]1` [8-Azaguanine] here?
A: 1.08

Q: Which cell viability does the source give for `C=CC(=O)Nc1cccc(Nc2nc(Nc3ccc(N4CCN(C(C)=O)CC4)cc3OC)ncc2C(F)(F)F)c1` [Rociletinib] here?
A: 0.71

Q: With `Oc1c(I)cc(Cl)c2cccnc12` [Clioquinol] as the molecule, how does the cell viability read?
A: 0.798

Q: How did the cell viability turn out when `COc1cc2nccc(Oc3ccc(NC(=O)C4(C(=O)Nc5ccc(F)cc5)CC4)cc3)c2cc1OC.O=C(O)C[C@H](O)C(=O)O` was run?
A: 0.932

Q: `O=c1c(-c2ccc(O)cc2)coc2cc(O)cc(O)c12` [Genistein] was tested. Which cell viability did it give?
A: 1.1

Q: For `CCc1c2c(nc3ccc(OC(=O)N4CCC(N5CCCCC5)CC4)cc13)-c1cc3c(c(=O)n1C2)COC(=O)[C@]3(O)CC.Cl.O.O.O` [Irinotecan hydrochloride trihydrate], which cell viability is on record?
A: 0.875

Q: `COC(=O)c1ccc2c(c1)NC(=O)/C2=C(\Nc1ccc(N(C)C(=O)CN2CCN(C)CC2)cc1)c1ccccc1` [Nintedanib] was tested. Which cell viability did it give?
A: 0.909

Q: For `C[C@@H](CN1CC(=O)NC(=O)C1)N1CC(=O)NC(=O)C1.Cl` [Dexrazoxane HCl], which cell viability is on record?
A: 1.2

Q: For `CC(=O)c1c(C)c2cnc(Nc3ccc(N4CCNCC4)cn3)nc2n(C2CCCC2)c1=O` [Palbociclib], which cell viability is on record?
A: 0.993

Q: For `Cc1ccc(-c2ncc(Cl)cc2-c2ccc(S(C)(=O)=O)cc2)cn1` [Etoricoxib], which cell viability is on record?
A: 1.17

Q: For `C1=C/COCc2cc(ccc2OCCN2CCCC2)Nc2nccc(n2)-c2cccc(c2)COC/1` [Pacritinib], which cell viability is on record?
A: 1.04

Q: How did the cell viability turn out when `Nc1[nH]c(=O)ncc1F` [Fluorocytosine] was run?
A: 1.04

Q: Which cell viability does the source give for `CC(C)=CCC/C(C)=C/CC/C(C)=C/CC/C(C)=C/CC1=C(C)C(=O)c2ccccc2C1=O` [Menatetrenone] here?
A: 1.02

Q: `C#C[C@]1(O)CC[C@H]2[C@@H]3CCc4cc(OC5CCCC5)ccc4[C@H]3CC[C@@]21C` [Quinestrol] was tested. Which cell viability did it give?
A: 0.894

Q: With `O=c1cc[nH]c(=O)[nH]1` [Uracil] as the molecule, how does the cell viability read?
A: 1.1

Q: For `N#CC1(c2ccc(NC(=O)c3cccnc3NCc3ccncc3)cc2)CCCC1` [Apatinib], which cell viability is on record?
A: 0.966

Q: How did the cell viability turn out when `CO[C@H]1C[C@@H]2CC[C@@H](C)[C@@](O)(O2)C(=O)C(=O)N2CCCC[C@H]2C(=O)O[C@H]([C@H](C)C[C@@H]2CC[C@@H](OCCO)[C@H](OC)C2)CC(=O)[C@H](C)/C=C(\C)[C@@H](O)[C@@H](OC)C(=O)[C@H](C)C[C@H](C)/C=C/C=C/C=C/1C` [Everolimus] was run?
A: 0.964

Q: With `CS(=O)(=O)OCCCCOS(C)(=O)=O` [Busulfan] as the molecule, how does the cell viability read?
A: 1.14

Q: `COc1ccc([C@@H]2CC(=O)c3c(O)cc(O)cc3O2)cc1O` [Hesperetin] was tested. Which cell viability did it give?
A: 0.971

Q: For `Cc1c(C)c2c(c(C)c1O)CCC(C)(COc1ccc(CC3SC(=O)NC3=O)cc1)O2` (configuration not stated) [Troglitazone], which cell viability is on record?
A: 1.05

Q: `CC(C)C[C@H](NC(=O)[C@H](CCc1ccccc1)NC(=O)CN1CCOCC1)C(=O)N[C@@H](Cc1ccccc1)C(=O)N[C@@H](CC(C)C)C(=O)[C@@]1(C)CO1` [Carfilzomib] was tested. Which cell viability did it give?
A: 0.0167 (active)

Q: With `CCN(c1cc(-c2ccc(CN3CCOCC3)cc2)cc(C(=O)NCc2c(C)cc(C)[nH]c2=O)c1C)C1CCOCC1` as the molecule, how does the cell viability read?
A: 0.964

Q: For `Oc1ccc(/C=C/c2cc(O)cc(O)c2)cc1` [Resveratrol], which cell viability is on record?
A: 1

Q: How did the cell viability turn out when `COc1cc2nccc(Oc3ccc(NC(=O)C4(C(=O)Nc5ccc(F)cc5)CC4)cc3)c2cc1OC` [Cabozantinib] was run?
A: 0.739

Q: How did the cell viability turn out when `Nc1nc(=O)c2c([nH]1)NCC(CNc1ccc(C(=O)N[C@@H](CCC(=O)[O-])C(=O)[O-])cc1)N2C=O.[Ca+2]` (some centres not stated) [Calcium folinate] was run?
A: 1.16

Q: For `CC1(COc2ccc3c(c2)ncn3-c2ccc3cccc(N4CCC(N)CC4)c3n2)COC1` [Crenolanib], which cell viability is on record?
A: 0.873
